# Assay results as given in the supplement of paper PMC3334620.
# Whole data set: some 33,000 sequences, median “E-score (-0.5 to 0.5)” near -0.054, cut for the highest 2% near 0.35. The full list was thinned out, with the highest values kept by preference.
# Biological target: T1, Stb5 (UniProt P38699)
# T1 sequence: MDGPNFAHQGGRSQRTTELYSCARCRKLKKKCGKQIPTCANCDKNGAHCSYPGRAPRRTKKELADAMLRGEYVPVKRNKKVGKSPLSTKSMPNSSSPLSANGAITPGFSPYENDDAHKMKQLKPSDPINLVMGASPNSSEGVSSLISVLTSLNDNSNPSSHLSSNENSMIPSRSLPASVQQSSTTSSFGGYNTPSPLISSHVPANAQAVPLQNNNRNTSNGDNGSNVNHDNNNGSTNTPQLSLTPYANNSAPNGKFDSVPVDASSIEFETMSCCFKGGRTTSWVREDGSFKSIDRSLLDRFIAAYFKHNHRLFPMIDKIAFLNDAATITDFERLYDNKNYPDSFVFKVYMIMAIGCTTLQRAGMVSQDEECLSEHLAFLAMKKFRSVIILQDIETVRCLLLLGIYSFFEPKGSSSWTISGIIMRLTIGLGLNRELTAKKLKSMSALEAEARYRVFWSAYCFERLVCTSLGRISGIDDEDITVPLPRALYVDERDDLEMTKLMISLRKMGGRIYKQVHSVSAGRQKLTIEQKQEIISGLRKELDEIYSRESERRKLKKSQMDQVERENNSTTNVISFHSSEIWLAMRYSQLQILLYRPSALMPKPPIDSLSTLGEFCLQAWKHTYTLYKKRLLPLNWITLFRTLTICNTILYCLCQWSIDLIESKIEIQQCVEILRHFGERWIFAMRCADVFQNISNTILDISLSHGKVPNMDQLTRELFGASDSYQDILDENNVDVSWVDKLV
# Experiment: PBM E-score (8-mer binding enrichment) (E-score (-0.5 to 0.5)); higher = stronger / more preferred TF binding
# Conditions: protein concentration: 200 nM; construct: GST-full length
# Method: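 Universal 'all 10-mer' protein binding microarrays (Agilent AMADID 015681) probed with GST-tagged S. cerevisiae TFs (full-length or DBD) made by in vitro transcription/translation (PURExpress), about 100-200 nM. Bound TF was detected with fluorescent anti-GST. Each ungapped 8-mer (which stands for itself and its reverse complement) is scored by the PBM enrichment score (E-score), a modified Wilcoxon-Mann-Whitney statistic from -0.5 to +0.5, computed with the Universal PBM Analysis Suite. Scale: above 0.35 generally sequence-specific binding.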
row,Sequence,PBM E-score
1,ACCGCCCT,0.268
2,ACTCGGGG,0.185
3,AACCCCTT,0.0178
4,GCGGCGGA,0.333
5,AATGCCTG,-0.102
6,GACCCCGA,0.377
7,CATCATAG,-0.0501
8,TAGCCGGA,0.279
9,ACGCCGCC,0.41
10,AATCCTAG,-0.0194
11,CCACCGCC,0.282
12,ACCTGATA,0.0218
13,ATGTGGTC,-0.168
14,AAAGTCCT,0.108
15,ACGCTGCT,-0.0899
16,CTAATCCA,-0.106
17,AGTCCGTA,0.284
18,AAGCGGAT,0.297
19,CATAGCGC,0.161
20,AATTTTAT,0.292
21,AGTCCGCC,0.42
22,ACCCCTGA,-0.108
23,CGCGGTAC,0.34
24,CCATTCTC,-0.126
25,AAGACCGA,0.414

row,Sequence,PBM E-score
1,CCCCGGGA,0.268
2,GGGGCCGA,0.158
3,ATAGCCGG,0.373
4,CGCCGGCA,0.354
5,AAGCGGAC,0.352
6,ATCAAACA,-0.234
7,ACACGGTA,0.144
8,AGGACTTC,-0.196
9,CCGGTGCC,0.328
10,AATCACCA,-0.0307
11,TGTACGAA,-0.0429
12,AAGTGCGC,0.243
13,CGGCGCGA,0.373
14,CACCGCTA,0.388
15,CCCCGCTA,0.399
16,TGCCTTAA,-0.192
17,ATAACGCC,0.359
18,CGGGCCGA,0.327
19,CAATTAAA,-0.00358
20,AGGCCCAG,-0.226
21,CGCAGCAA,-0.192
22,CAATGGCA,0.022
23,AAAGACCC,0.0704
24,ATAGAGTA,-0.0125
25,AGGCAACC,-0.251

row,Sequence,PBM E-score
1,GAATTAAC,-0.0887
2,ATAGCGCG,0.0127
3,ACCTTACA,-0.0752
4,AAAACGCG,0.0108
5,AAAACGGC,0.21
6,CTTCCCCA,-0.184
7,CGCCCGAC,0.33
8,ACTTTCCA,-0.0496
9,AAGACCGG,0.418
10,AACGTCCA,-0.0958
11,ACCGACAA,0.369
12,AATGTCCG,0.438
13,ATAATGCC,0.386
14,GACAGTTA,-0.0979
15,AAACTGAT,-0.104
16,ACGTGGGA,-0.265
17,AAAATGTT,-0.267
18,ATCGCCGC,0.385
19,GAGCCAGC,0.00015
20,CGGCCCGC,0.188
21,AGAGTGCT,-0.0924
22,GACCGCGA,0.31
23,CAGTCAAG,-0.338
24,CTGGCCTC,-0.252
25,GTTTCTAA,0.0616

row,Sequence,PBM E-score
1,CGCCACAC,0.0326
2,CCCCCCCA,-0.263
3,AGCCCGAG,0.05
4,ACCGCAGT,0.206
5,GGCTCGAC,-0.113
6,AAGGCGCT,0.109
7,CCTGGTCG,0.0613
8,GGGCTATA,0.0715
9,CAGGTCCG,0.237
10,AGCGGCAT,0.401
11,AGCACCTA,-0.104
12,AGCTCCGG,0.362
13,AACGGTGA,0.355
14,CGCCGCCC,0.352
15,AGCACCGG,0.421
16,AGTCCGTC,0.389
17,GCGGCACC,0.353
18,ACCCCCGG,0.336
19,AAGTGCCA,-0.182
20,AGAGAACC,-0.125
21,ATATGTCC,0.406
22,CGGGTTTA,0.467
23,CAAGTCCA,-0.171
24,AACCGGTA,0.261
25,AACGCCAC,-0.0588

row,Sequence,PBM E-score
1,CACCGTTC,0.368
2,GCCTTCGA,-0.137
3,ACCGCGAT,0.346
4,GGGCCCTA,-0.0134
5,CGGTAGTC,0.18
6,AGATTTTA,0.0159
7,CAACCCCA,-0.221
8,ATACCGAT,0.353
9,GGGAGTCA,-0.163
10,CGTCGGTC,0.325
11,AACCCGTG,-0.0372
12,TTCACCAA,-0.0231
13,GAAACCCA,0.0284
14,AACTTCTT,-0.0358
15,AAGGACCG,0.383
16,GCCTCGCA,-0.0909
17,AGGTCGGA,0.326
18,TAACTCTA,-0.0643
19,TCGAATCA,-0.163
20,AAGTCCGG,0.43
21,GGGGTGCA,0.0203
22,ATATGTCG,0.083
23,CGCACTTC,0.0228
24,AAGCTCCG,0.429
25,AAGGTCCG,0.442

row,Sequence,PBM E-score
1,CGGATATC,0.193
2,GGTGAAGA,0.0224
3,ATTACCCC,0.362
4,ACCGCTGA,0.255
5,ATAATCCG,0.103
6,CATCGCTC,-0.00533
7,CTGCTGGC,-0.124
8,GAATGAAA,0.0556
9,AGGGCATA,-0.0797
10,GGCCCGAA,0.149
11,CGCTGTTC,0.0181
12,AGCACCCG,0.153
13,AGGTTGTC,-0.204
14,CTCCGACA,0.366
15,CCCACCGC,0.221
16,ACGGCACC,0.175
17,AACGGACC,0.38
18,GCGACGGA,0.283
19,ACCGGTAA,0.326
20,CAAAATCG,-0.0979
21,GAAGGGGC,-0.11
22,AGCACCGC,0.461
23,AGTCCCGC,0.358
24,CTATATCC,0.187
25,TAGTCGGA,0.355

row,Sequence,PBM E-score
1,ATACCGGC,0.304
2,TGGACCAA,-0.112
3,ACTCTACG,-0.241
4,ACGCCGAC,0.435
5,TGCCGACA,0.298
6,AGGGGCGC,-0.0545
7,CGGACGTC,0.0917
8,AATCACTA,-0.155
9,ATGCCGGG,0.287
10,TAGTGGCA,-0.0544
11,AATGGATA,0.135
12,GATATCCA,-0.16
13,AAGTCCGC,0.46
14,AACGGGGG,0.296
15,AATCCGCG,0.21
16,AAAACCCT,-0.074
17,AATCGGGG,0.372
18,ACGGACAC,0.215
19,ATAATCCC,0.389
20,CCTGTTTA,0.0509
21,CTGCTAAA,0.00756
22,CTATAATC,0.019
23,ACTGCGGC,0.168
24,GTCGGAAC,0.315
